Experimental findings from PubChem BioAssay (NCATS) are described below.

Results filed as inconclusive are left out. The source made the active and inactive calls. Unless noted, calls come from the whole dose curve; as a rule, active = well fitted curve in the direction sought with a large enough effect; inconclusive = small, poorly fitted or top-dose-only effect, or another doubt; inactive = no such curve, though single readings can be large; an effect the other way counts as inactive or inconclusive. Bounds are passed on as bounds.

The target of test [1] is Lysosomal acid glucosylceramidase (Homo sapiens) (UniProt P04062). Kind of test: Glucocerebrosidase-p2 (AID 348; in the data active = potency below about 10 µM; note: potency is the fitted concentration of half-maximal effect). To be noted: purified GBA, blue fluorogenic substrate, 40 min. The procedure, abridged: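 Compounds titrated from 0.6 nM upwards against 0.2 nM enzyme in pH 5.9 citric acid/KH2PO4, taurocholate, tween-20; blue fluorogenic substrate 80 uM, 40 min room temperature, stopped and read Ex 365/Em 440 for AC50.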
Lysosomal acid glucosylceramidase (Homo sapiens), sequence (P04062 whole entry, looked up): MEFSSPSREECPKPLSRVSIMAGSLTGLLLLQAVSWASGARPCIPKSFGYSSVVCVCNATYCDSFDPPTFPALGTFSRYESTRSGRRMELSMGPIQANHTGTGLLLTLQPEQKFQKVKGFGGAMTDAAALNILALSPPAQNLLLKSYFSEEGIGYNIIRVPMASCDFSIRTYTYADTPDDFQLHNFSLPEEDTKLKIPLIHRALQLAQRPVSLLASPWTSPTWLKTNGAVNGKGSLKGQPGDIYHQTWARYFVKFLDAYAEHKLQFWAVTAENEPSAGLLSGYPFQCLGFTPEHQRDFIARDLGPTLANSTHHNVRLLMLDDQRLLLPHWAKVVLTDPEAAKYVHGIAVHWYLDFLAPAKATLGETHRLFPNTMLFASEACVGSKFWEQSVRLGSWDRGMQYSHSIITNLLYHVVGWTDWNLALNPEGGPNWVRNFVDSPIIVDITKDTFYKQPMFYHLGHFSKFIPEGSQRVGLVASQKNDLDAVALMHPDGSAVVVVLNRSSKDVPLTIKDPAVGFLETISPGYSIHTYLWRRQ

A short description of test [2]: AP1 Signaling Pathway (AID 357; active = well fitted curve in either direction with a large enough effect, not every such curve was filed as active;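 note: ME-180 reporter cells stimulated with EGF at its EC50 level; % is set by controls: 0 for no effect and ±100 for the full control effect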). To be noted: ME-180 AP-1-bla reporter, EGF-induced, beta-lactamase ratio, 5 h; at 7.69 µM (top of the series) unless noted. The gist of the method:
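In this screen, ME-180 cells in Opti-MEM with 0.5% dialyzed FBS received EC50 EGF and compound titrations for 5 h. AP-1 reporter beta-lactamase was detected via CCF4 ratio, giving AC50 for positive and negative modulators.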

A short description of test [3]: NFAT Signaling Pathway (AID 444; active = well fitted curve in either direction with a large enough effect, not every such curve was filed as active;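 note: carbachol stimulus at about its EC50 of 1 µM final; % is set by controls: 0 for no effect and ±100 for the full control effect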). To be noted: Jurkat NFAT-bla M1, carbachol, beta-lactamase ratio, 5 h; at 7.69 µM (top of the series) unless noted. The procedure, abridged:
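Jurkat cells carrying an NFAT-driven β-lactamase reporter and co-transfected muscarinic M1 receptor were treated with compound plus carbachol (1 uM final, an EC50 level) for 5 h at 37 °C. CCF4 loading followed for 1 h at RT; 460/530 nm ratio gave %activity.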

A short description of test [4]: Stat Signaling Pathway (AID 446; active = well fitted curve in either direction with a large enough effect, not every such curve was filed as active;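 note: ME-180 cervical cancer cells given 40 pM IL-6 alongside compound; SIE-controlled beta-lactamase reporter measured as 460/530 nm FRET emission ratio; % is set by controls: 0 for no effect and ±100 for the full control effect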). To be noted: ME-180 SIE beta-lactamase reporter, IL-6 stimulated, 5 h; at 7.69 µM (top of the series) unless noted. The gist of the method: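 ME-180 SIE-bla cells; overnight plating; cpd + IL-6 40 pM, 5 h, 37 C; LiveBLAzer 2.5 h RT; 460/530 nm emission ratio. Normalized to 300 pM IL-6 and 125 nM JAK inhibitor controls.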
Test [5] concerns the target Glucocorticoid receptor (Homo sapiens) (UniProt P04150). Put plainly: GR-EFC Redistribution (AID 451; calls by dose curve; note: potency is the fitted concentration of half-maximal effect). Particulars: CHO-K1 GR-EFC translocation, beta-gal luminescence, 2 h. The gist of the method: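 CHO-K1 cells stably expressing nuclear-localized β-gal enzyme acceptor and GR fused C-terminally to the enzyme donor fragment; ligand-driven nuclear translocation restores β-gal by complementation. Compounds titrated up to 46 uM final, 2 h at 37 °C; luminescence read.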

The target in test [6] is Mitogen-activated protein kinase 10 (Mus musculus) (UniProt Q61831). Kind of test: JNK3 AlphaScreen Assay (AID 530; active = well fitted curve in either direction with a large enough effect, not every such curve was filed as active;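 note: kinase came from lysate of stimulated human HepG2 cells; signal reports phosphorylation of biotinylated GST-cJun 1-79 at Ser73 with 10 µM ATP; % is set by controls: 0 for no effect and ±100 for the full control effect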). To be noted: JNK3 lysate, c-Jun phosphorylation; series mostly up to 57.1 µM. The gist of the method:
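JNK3 came from HepG2 lysates pre-activated with IL-1beta and TNF-alpha and phosphorylated biotinylated GST-cJun (1-79) at 10 uM ATP, pH 7.6, room temperature. Compounds were titrated. AlphaScreen signal used anti-phospho-cJun (Ser73) antibody.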
For orientation: Alpha assays give light when donor and acceptor beads are brought close together.

For test [7], the target named is 3',5'-cyclic-AMP phosphodiesterase 4B (Homo sapiens) (UniProt Q07343). Put plainly: qHTS Assay for Inhibitors of PDE-IV (AID 607; active = well fitted activation curve with a large enough effect in the main read-out, with a control signal flat, not every such curve was filed as active; note: % of control where 0% means no effect). To be noted: HEK293 ACTOne CNG channel cells, membrane potential fluorescence; series mostly up to 22.9 µM. The gist of the method:
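ACTOne HEK293 cells carry a modified cAMP-gated CNG channel and express endogenous PDE4; plated 1000 cells/well, compounds up to 22.9 uM final. Membrane-potential dye fluorescence (ex 535/em 590) was read; parental cells received 10 uM forskolin + 100 uM RO 20-1724.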
Background: qHTS replaces the single test concentration by a dilution series.

A short description of test [8]: qHTS Assay for Lipid Storage Modulators (AID 1519; calls by dose curve). Particulars: Drosophila S3 cells, BODIPY lipid droplet/cell ratio, laser cytometry, cells loaded with oleic acid; for activity change, negative = inhibition: at 57.5 µM (top of the series). The procedure, abridged: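 Cells seeded at 5,000 per well were treated with compounds over a concentration series and loaded with oleic acid (400 uM, as added). Lipid droplet fluorescence (488 nm excitation, 500-530 nm channel) was read by laser-scanning cytometry and normalized to 20 uM Triacsin C.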

In test [9] the target is Dual specificity protein kinase CLK4 (Homo sapiens) (UniProt Q9HAZ1). Put plainly: qHTS Assay for Inhibitors of CDC-like Kinase 4 (Kinase-Glo Assay) (AID 1770). Note: nearly all actives have a fitted effect of over 65% in size. Note: potency is the fitted concentration of half-maximal effect. To be noted: recombinant Clk4, Kinase-Glo ATP depletion luminescence; series mostly up to 66.7 µM. The gist of the method: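 Substrate mix (RS peptide 100 uM, ATP 1 uM) dispensed, compound pinned in, then Clk4 added to 25 nM final. Incubated 4.5 h at RT; Kinase-Glo reagent added, luminescence read after 5 min.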
Dual specificity protein kinase CLK4 (Homo sapiens), sequence (Q9HAZ1 whole entry, looked up): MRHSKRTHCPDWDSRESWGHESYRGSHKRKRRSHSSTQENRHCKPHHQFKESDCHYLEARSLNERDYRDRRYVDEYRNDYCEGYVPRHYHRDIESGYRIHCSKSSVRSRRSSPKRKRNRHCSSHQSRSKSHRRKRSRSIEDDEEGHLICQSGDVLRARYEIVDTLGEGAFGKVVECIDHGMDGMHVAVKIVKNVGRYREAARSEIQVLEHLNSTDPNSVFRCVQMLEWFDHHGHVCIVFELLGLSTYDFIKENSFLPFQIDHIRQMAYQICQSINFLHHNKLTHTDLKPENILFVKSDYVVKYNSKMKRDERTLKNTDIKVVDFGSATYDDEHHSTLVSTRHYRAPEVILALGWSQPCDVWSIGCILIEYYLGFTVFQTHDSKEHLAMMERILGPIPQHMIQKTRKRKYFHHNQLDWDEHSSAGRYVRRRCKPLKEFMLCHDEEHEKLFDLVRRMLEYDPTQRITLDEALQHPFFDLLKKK

Test [10] shares this target. Put plainly: qHTS Assay for Inhibitors of CDC-like Kinase 4 (ADP-Glo Assay) (AID 1771). Note: nearly all actives have a fitted effect of over 70% in size. Note: potency is the fitted concentration of half-maximal effect. Particulars: recombinant CLK4, ADP-Glo luminescence; series mostly up to 80 µM. The gist of the method:
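Clk4 (25 nM) was incubated 1 hr at room temperature with 100 uM RS repeat peptide and 1 uM ATP in buffer with 2 mM MgCl2, 0.5 mM EGTA, 2.5 mM DTT. ADP formed was quantified by ADP-Glo luminescence.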

The target is the same in test [11]. Put plainly: qHTS Assay for Inhibitors of CDC-like Kinase 4 (ADP-FP Assay) (AID 1795). Note: nearly all actives have a fitted effect of over 60% in size. Note: potency is the fitted concentration of half-maximal effect. Particulars: Transcreener ADP fluorescence polarization; series mostly up to 50 µM. The gist of the method:
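Clk4 6.25 nM; RS peptide 100 uM; ATP 1 uM; 25 mM Tris pH 7.5, 10 mM MgCl2; 1 h reaction. ADP detected via antibody/orange tracer FP displacement; TG003 positive control.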

The target in test [12] is Ubiquitin carboxyl-terminal hydrolase 1 (Homo sapiens) (UniProt O94782). Kind of test: Inhibitors of USP1/UAF1: Pilot qHTS (AID 504865).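 Note: rhodamine fluorescence freed from ubiquitin-rhodamine substrate followed over time; top concentration of the series differs between compounds; % is set by controls: 0 for no effect and ±100 for the full control effect; nearly all actives have a fitted effect of over 35% in size.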 Particulars: purified USP1/UAF1, Ub-rhodamine cleavage fluorescence; series mostly up to 54.9 µM. The procedure, abridged: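 In 50mM HEPES pH 7.8 containing 0.5mM EDTA, 1mM TCEP, 0.1 mg/ml BSA and 0.01% Tween-20, 1nM USP1/UAF1 is exposed to compound for 15 min, then Ub-Rho (150nM final) is added and fluorescence is read over time.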
Ubiquitin carboxyl-terminal hydrolase 1 (Homo sapiens), sequence (O94782 whole entry, looked up): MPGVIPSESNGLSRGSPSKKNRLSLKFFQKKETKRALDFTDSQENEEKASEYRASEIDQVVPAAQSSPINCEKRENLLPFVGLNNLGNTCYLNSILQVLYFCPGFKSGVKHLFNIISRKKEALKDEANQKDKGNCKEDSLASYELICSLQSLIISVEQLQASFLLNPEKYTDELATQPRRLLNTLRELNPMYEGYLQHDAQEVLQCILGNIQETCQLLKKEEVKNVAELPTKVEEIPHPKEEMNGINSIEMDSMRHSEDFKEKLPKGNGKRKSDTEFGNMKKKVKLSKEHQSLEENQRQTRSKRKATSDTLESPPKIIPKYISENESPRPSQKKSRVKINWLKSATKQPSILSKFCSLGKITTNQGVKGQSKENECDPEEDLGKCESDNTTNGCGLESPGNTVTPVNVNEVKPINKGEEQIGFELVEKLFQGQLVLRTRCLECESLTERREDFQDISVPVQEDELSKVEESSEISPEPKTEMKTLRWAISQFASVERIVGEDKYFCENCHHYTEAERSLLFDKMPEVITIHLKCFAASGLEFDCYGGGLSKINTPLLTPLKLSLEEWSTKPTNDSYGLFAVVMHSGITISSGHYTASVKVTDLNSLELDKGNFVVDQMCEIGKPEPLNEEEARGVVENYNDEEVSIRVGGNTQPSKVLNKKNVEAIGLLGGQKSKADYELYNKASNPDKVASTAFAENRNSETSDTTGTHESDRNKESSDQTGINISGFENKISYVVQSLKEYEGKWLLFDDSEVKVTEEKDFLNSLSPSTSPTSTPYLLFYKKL

Test [13] can be described thus: Primary qHTS for small molecule stabilizers of the endoplasmic reticulum resident proteome: Secreted ER Calcium Modulated Protein (SERCaMP) assay (AID 1508630). Note: % is set by controls: 0 for no effect and ±100 for the full control effect. Particulars: SH-SY5Y GLuc-SERCaMP (Gaussia luciferase released on ER calcium loss) secretion, thapsigargin, luminescence; series mostly up to 38.4 µM. The gist of the method: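 GLuc-SERCaMP-expressing SH-SY5Y cells, pretreated 16 h with compound, are challenged with thapsigargin to empty ER calcium stores; after 4 h, coelenterazine is added directly to the medium and luminescence is imaged.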

Test [14] addresses Glucocorticoid receptor (Homo sapiens) (UniProt P04150). Kind of test: GR-GFP Redistribution (AID 450;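 active = compounds whose dose series gives a full or clear partial fitted curve of increased nuclear translocation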; note: potency is the fitted concentration of half-maximal effect). To be noted: U2OS GR-GFP nuclear translocation, laser cytometry, 2 h.
In test [15] the target is Cytochrome P450 3A4 (Homo sapiens) (UniProt P08684). Put plainly: qHTS Assay for Activators of Cytochrome P450 3A4 (AID 885). Note: nearly all actives have a fitted effect of over 65% in size. Particulars: recombinant CYP3A4, Luciferin-PPXE luminescence, 60 min; series mostly up to 57.1 µM. The procedure, abridged:
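20nM CYP3A4 + 25uM Luciferin-PPXE (=KM), 200mM KPO4; cpd 10 min RT; NADPH regen, 60 min RT; stop w/ detection buffer, 20 min; luminescence. Normalized to 57 uM ketoconazole.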

Test [16] addresses Cytochrome P450 1A2 (Homo sapiens) (UniProt P05177). Kind of test: p450-cyp1a2 (AID 410; calls by dose curve; note: potency is the fitted concentration of half-maximal effect;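 for activity change, negative = inhibition: -100% = full effect of reference inhibitor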). Particulars: recombinant CYP1A2, luciferin-ME demethylation, luminescence; series mostly up to 57 µM. The gist of the method:
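Human CYP1A2 (20nM) demethylated Luciferin-ME at its Km (100uM) in 100mM KPO4. After 10 min compound preincubation, NADPH regeneration ran the reaction 60 min at room temperature. Luciferin was read by luminescence, normalized to 57 uM furafylline.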

The nature of test [17]: qHTS Assay for Identification of Small Molecule Agonists for Hypoxia Response Element Signaling Pathway (AID 914; active = well fitted activation curve with a large enough effect in the signal ratio, with a control signal flat, not every such curve was filed as active; the % refers to the signal ratio; note: potency is the fitted concentration of half-maximal effect). Particulars: ME-180 (cervical carcinoma) HRE-bla reporter, beta-lactamase ratio, CoCl2, 17 h; activation: stronger effect = higher value. The gist of the method:
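HRE-bla ME-180 cells, overnight plating in Opti-MEM with 0.5% dialyzed FBS; cpd titration + EC50 CoCl2, 17 h, 37 degrees Celsius; CCF4 2.5 h RT; 460/530 nm ratio; AC50.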

Where [18] appears, read: measured here: cell count channel max response.
The mark [19] stands for this setting: measured here: lipid channel max response.

Glucocorticoid receptor (Homo sapiens), sequence (P04150 whole entry, looked up, the tested form may be a part): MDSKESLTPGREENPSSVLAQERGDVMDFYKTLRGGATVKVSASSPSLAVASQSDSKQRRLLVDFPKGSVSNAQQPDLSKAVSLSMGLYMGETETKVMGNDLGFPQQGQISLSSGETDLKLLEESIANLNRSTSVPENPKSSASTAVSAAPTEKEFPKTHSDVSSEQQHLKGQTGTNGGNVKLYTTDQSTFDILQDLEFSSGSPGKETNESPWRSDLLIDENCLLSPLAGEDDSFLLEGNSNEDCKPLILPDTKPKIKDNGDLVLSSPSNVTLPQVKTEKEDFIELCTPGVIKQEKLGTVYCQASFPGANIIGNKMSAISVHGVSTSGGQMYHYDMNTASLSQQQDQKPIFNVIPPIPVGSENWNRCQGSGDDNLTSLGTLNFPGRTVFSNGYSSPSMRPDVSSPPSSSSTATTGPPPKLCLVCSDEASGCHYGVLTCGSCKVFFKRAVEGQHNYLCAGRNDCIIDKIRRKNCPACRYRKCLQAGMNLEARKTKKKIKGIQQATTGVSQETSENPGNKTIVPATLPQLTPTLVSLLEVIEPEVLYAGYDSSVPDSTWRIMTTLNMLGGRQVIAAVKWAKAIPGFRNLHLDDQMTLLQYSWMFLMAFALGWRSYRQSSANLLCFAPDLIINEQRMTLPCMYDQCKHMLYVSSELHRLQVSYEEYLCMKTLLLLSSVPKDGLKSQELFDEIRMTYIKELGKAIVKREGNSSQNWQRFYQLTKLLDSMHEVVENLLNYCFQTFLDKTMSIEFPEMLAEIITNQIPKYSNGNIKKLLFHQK
Cytochrome P450 3A4 (Homo sapiens), sequence (P08684 whole entry, looked up): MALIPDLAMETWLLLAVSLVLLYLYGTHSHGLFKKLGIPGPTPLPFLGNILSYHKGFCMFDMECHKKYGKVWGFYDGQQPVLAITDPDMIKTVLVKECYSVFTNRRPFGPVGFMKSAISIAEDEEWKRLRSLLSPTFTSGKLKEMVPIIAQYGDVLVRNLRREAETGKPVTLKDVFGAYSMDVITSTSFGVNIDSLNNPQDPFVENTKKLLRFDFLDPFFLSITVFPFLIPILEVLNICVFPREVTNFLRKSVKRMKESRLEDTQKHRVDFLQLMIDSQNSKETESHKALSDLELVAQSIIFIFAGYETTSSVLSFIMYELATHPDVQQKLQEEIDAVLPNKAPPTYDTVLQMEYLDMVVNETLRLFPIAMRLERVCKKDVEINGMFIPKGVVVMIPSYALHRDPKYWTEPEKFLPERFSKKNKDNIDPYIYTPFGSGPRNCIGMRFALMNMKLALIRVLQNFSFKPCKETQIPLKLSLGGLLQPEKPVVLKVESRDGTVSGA
3',5'-cyclic-AMP phosphodiesterase 4B (Homo sapiens), sequence (Q07343 whole entry, looked up): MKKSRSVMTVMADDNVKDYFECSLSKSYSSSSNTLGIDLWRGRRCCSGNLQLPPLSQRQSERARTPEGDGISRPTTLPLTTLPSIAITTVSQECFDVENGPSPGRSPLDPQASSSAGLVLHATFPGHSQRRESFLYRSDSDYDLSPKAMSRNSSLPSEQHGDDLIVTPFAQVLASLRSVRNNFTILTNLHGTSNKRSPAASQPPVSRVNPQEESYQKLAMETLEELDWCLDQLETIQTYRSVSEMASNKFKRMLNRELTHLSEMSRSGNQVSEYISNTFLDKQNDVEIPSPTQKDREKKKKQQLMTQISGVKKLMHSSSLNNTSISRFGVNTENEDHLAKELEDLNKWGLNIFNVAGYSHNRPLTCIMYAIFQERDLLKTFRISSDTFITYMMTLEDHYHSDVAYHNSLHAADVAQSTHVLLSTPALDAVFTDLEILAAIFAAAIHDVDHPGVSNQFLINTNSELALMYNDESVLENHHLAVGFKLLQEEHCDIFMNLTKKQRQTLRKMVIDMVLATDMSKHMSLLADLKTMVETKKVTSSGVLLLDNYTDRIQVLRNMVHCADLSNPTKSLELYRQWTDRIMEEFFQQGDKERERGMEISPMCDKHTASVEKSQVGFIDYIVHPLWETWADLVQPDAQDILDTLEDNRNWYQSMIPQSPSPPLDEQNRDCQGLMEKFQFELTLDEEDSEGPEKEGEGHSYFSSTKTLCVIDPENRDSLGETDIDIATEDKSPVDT
Cytochrome P450 1A2 (Homo sapiens), sequence (P05177 whole entry, looked up): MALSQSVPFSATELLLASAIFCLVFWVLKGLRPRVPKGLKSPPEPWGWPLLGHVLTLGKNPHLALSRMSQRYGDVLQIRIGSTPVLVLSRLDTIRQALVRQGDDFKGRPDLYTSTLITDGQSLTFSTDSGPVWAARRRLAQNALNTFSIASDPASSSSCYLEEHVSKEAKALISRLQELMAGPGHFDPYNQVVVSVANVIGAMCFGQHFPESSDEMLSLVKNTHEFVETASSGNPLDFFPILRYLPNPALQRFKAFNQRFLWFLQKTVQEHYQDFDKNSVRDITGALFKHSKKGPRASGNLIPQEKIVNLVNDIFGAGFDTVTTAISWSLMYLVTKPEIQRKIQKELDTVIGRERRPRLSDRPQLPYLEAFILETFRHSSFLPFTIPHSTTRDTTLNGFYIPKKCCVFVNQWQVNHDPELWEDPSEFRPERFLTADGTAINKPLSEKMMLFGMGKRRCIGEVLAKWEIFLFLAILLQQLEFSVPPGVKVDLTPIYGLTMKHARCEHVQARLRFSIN

For the molecule `c1nc(N2CCNCC2)c2cc(-c3ccoc3)ccc2n1`, the Potency in [1] was > 11.4 µM (inactive); in test [5] it was > 46 µM (inactive); in [9], 1.58 µM (active); in test [10], 3.16 µM (active); in [11], 0.708 µM (active). The activity change, negative = inhibition in test [2] is -10.9% (inactive); in test [3], 9.12% (inactive); in test [8], 3.07% (inactive). Besides, the activity, negative = inhibition in test [4] was -4.93% (inactive). The molecule was called inactive in test [6]. Also, the Potency result in test [7], in test [12] and in [13] was “inactive” throughout. Besides, the max response in test [8] (setting [18]) was 29.3%; in test [8] (setting [19]), 29.5%.

In the case of `Cc1nc2cnc(N3CCOCC3)nc2n(C[C@H]2CCCO2)c1=O`, the values for the Potency in test [1], in [14] and in test [5] were > 11.4 µM (inactive), > 9.22 µM (inactive) and > 46 µM (inactive), respectively. Besides, the activity change, negative = inhibition was -13.4% (inactive) in test [2], -4.93% (inactive) in [3] and 3.62% (inactive) in test [8]. For the same molecule, the activity, negative = inhibition in test [4] was -8.29% (inactive). Also, in test [6], the outcome was inactive. Also, the max response in test [8] (setting [18]) was 10.2%; in test [8] (setting [19]), 13.9%. Besides, the Potency result in test [9], in test [10], in test [11], in [12] and in test [13] was “inactive” each time.

Regarding `COCCn1c(=O)c(C)nc2cnc(Oc3ccccc3)nc21`, the Potency was > 11.4 µM (inactive) in test [1] and > 9.22 µM (inactive) in test [14]. The activity change, negative = inhibition in [2] is -9.67% (inactive); in [3], -4.22% (inactive); in [8] it was 4.7% (inactive). Besides, the activity, negative = inhibition in test [4] is -12.4% (inactive). The result in [6] was inactive. Moreover, the Potency entry in test [7], in test [15], in test [9], in test [10], in [11] and in test [12] was “inactive” throughout. Also, in test [13], the Potency result is “inactive”. For the same molecule, the max response in test [8] (setting [18]) was 23.5%; in test [8] (setting [19]), 27.5%.

As to `CN1CCN(c2ncc3ncc(=O)n(C4CC4)c3n2)CC1`, the Potency in test [1] was > 11.4 µM (inactive); in test [14], > 9.22 µM (inactive); in test [5] it was > 46 µM (inactive). The activity change, negative = inhibition in [2] is -15.2% (inactive); in test [3], -12.8% (inactive); in test [8], -0.747% (inactive). For the same molecule, in test [4], the activity, negative = inhibition is -9.77% (inactive). Further, in [6], the outcome was inactive. In addition, the Potency result in [7], in test [9], in test [10], in test [11], in test [12] and in [13] was “inactive” each time. Further, the max response in test [8] (setting [18]) is -13.5%; in test [8] (setting [19]), -12.9%.

For the molecule `COCCn1c(=O)cnc2cnc(Nc3cccc(OC)c3)nc21`, the Potency was > 11.4 µM (inactive) in test [1]; 0.794 µM (active) in [16]; > 9.22 µM (inactive) in test [14]; > 46 µM (inactive) in [5]; 2.24 µM (active) in [9]; 1.78 µM (active) in test [10]. Also, in test [11], the Potency was 1.26 µM (active). The activity change, negative = inhibition in test [3] is -0.925% (inactive); in [8] it was -15.5% (inactive). For the same molecule, in [6], the molecule was called inactive. The Potency entry in test [7], in test [15], in [12] and in test [13] was “inactive” throughout. For the same molecule, the max response is -13.4% in test [8] (setting [18]) and -29.7% in test [8] (setting [19]).

With `CN1CCN(c2ncc3nc(-c4cccc(C#N)c4)c(=O)n(Cc4ccc(F)cc4)c3n2)CC1`, the Potency in test [1] is > 11.4 µM (inactive); in [14], > 9.22 µM (inactive); in test [5], > 46 µM (inactive); in test [17] it was 3.16 µM (active). Also, the Potency entry in test [16], in [7], in test [15], in test [9], in test [10] and in [11] was “inactive” throughout. Besides, the Potency entry in test [12] and in test [13] was “inactive” in each case. In addition, the molecule was called inactive in test [6]. The activity change, negative = inhibition in [8] was -3.63% (inactive). In addition, the max response in test [8] (setting [18]) was 1.09%; in test [8] (setting [19]), -4.23%.
